Out of some 5,500 compounds screened, about 2,000 (36%) were called active. Another 18% or so got no clear call; they are omitted. Cut-off read from the data, not from the text of the source: active = normalized growth mostly below about 0.91 (no sharp cut-off); inconclusive = no clear call, values can overlap the other calls; inactive = mostly above about 0.92. Some of the results follow.
Experiment: chemical genetic growth profiling, strain panel (AID 1159580);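 note: tested at 20 µM; growth read once vehicle control cultures reached saturation at 30 °C; 1 = growth at the plate median or of vehicle wells; lower values mean less growth of the strain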
Conditions: growth OD

Measured: normalized growth

CC(C)CCCC(C)C1CC[C@@]2(C)C3=C(CC[C@]12C)[C@@]1(C)CC[C@H](O)C(C)(C)C1CC3 (stereo partly specified)
inactive: S. cerevisiae deletion strains, locus YAL013W, strain DEP1, stronger effect = lower value 1.01 | S. cerevisiae deletion strains, locus YBR021W, strain FUR4, stronger effect = lower value 0.959 | S. cerevisiae deletion strains, locus YBR229C, strain ROT2, stronger effect = lower value 1 | S. cerevisiae deletion strains, locus YCL029C, strain bik1, stronger effect = lower value 0.976 | S. cerevisiae deletion strains, locus YDL035C, strain GPR1, stronger effect = lower value 1 | S. cerevisiae deletion strains, locus YDL074C, strain BRE1, stronger effect = lower value 1.06 | S. cerevisiae deletion strains, locus YDL101C, strain DUN1, stronger effect = lower value 1.01 | S. cerevisiae deletion strains, locus YDL134C, strain PPH21, stronger effect = lower value 0.997 | S. cerevisiae deletion strains, locus YDL185W, strain tfp1, stronger effect = lower value 0.985 | S. cerevisiae deletion strains, locus YDL192W, strain arf1, stronger effect = lower value 0.983 | S. cerevisiae deletion strains, locus YDR101C, strain arx1, stronger effect = lower value 0.996 | S. cerevisiae deletion strains, locus YDR150W, strain NUM1, stronger effect = lower value 1 | S. cerevisiae deletion strains, locus YDR162C, strain NBP2, stronger effect = lower value 1.02 | S. cerevisiae deletion strains, locus YDR318W, strain mcm21, stronger effect = lower value 0.974 | S. cerevisiae deletion strains, locus YDR388W, stronger effect = lower value 0.981 | S. cerevisiae deletion strains, locus YDR502C, strain sam2, stronger effect = lower value 0.99 | S. cerevisiae deletion strains, locus YEL061C, strain CIN8, stronger effect = lower value 1.01 | S. cerevisiae deletion strains, locus YER110C, stronger effect = lower value 0.975 | S. cerevisiae deletion strains, locus YER155C, strain BEM2, stronger effect = lower value 1 | S. cerevisiae deletion strains, locus YER167W, strain BCK2, stronger effect = lower value 0.99 | S. cerevisiae deletion strains, locus YGL078C, strain dbp3, stronger effect = lower value 0.993 | S. cerevisiae deletion strains, locus YGL086W, strain mad1, stronger effect = lower value 0.986 | S. cerevisiae deletion strains, locus YGL248W, strain PDE1, stronger effect = lower value 0.995 | S. cerevisiae deletion strains, locus YGR078C, strain PAC10, stronger effect = lower value 1.04 | S. cerevisiae deletion strains, locus YGR135W, strain pre9, stronger effect = lower value 0.995 | S. cerevisiae deletion strains, locus YGR229C, strain SMI1, stronger effect = lower value 1.03 | S. cerevisiae deletion strains, locus YGR252W, strain gcn5, stronger effect = lower value 0.95 | S. cerevisiae deletion strains, locus YHR030C, strain SLT2, stronger effect = lower value 0.998 | S. cerevisiae deletion strains, locus YHR079C, strain IRE1 (second series), stronger effect = lower value 0.982 | S. cerevisiae deletion strains, locus YHR094C, strain hxt1, stronger effect = lower value 0.985 | S. cerevisiae deletion strains, locus YHR129C, strain ARP1, stronger effect = lower value 1 | S. cerevisiae deletion strains, locus YHR200W, strain rpn10, stronger effect = lower value 0.981 | S. cerevisiae deletion strains, locus YIL066C, strain RNR3, stronger effect = lower value 1.01 | S. cerevisiae deletion strains, locus YIL073C, strain SPO22, stronger effect = lower value 0.918 | S. cerevisiae deletion strains, locus YIL125W, strain kgd1, stronger effect = lower value 0.992 | S. cerevisiae deletion strains, locus YIR030C, strain dcg1, stronger effect = lower value 0.987 | S. cerevisiae deletion strains, locus YJL095W, strain BCK1, stronger effect = lower value 1.06 | S. cerevisiae deletion strains, locus YJL134W, strain LCB3, stronger effect = lower value 0.994 | S. cerevisiae deletion strains, locus YJL168C, strain set2, stronger effect = lower value 0.985 | S. cerevisiae deletion strains, locus YJL187C, strain SWE1 (second series), stronger effect = lower value 1 | S. cerevisiae deletion strains, locus YJR043C, strain POL32, stronger effect = lower value 0.987 | S. cerevisiae deletion strains, locus YJR075W, strain HOC1, stronger effect = lower value 1.03 | S. cerevisiae deletion strains, locus YKL009W, strain mrt4, stronger effect = lower value 0.939 | S. cerevisiae deletion strains, locus YKL068W, stronger effect = lower value 1 | S. cerevisiae deletion strains, locus YKL085W, strain MDH1 (second series), stronger effect = lower value 0.988 | S. cerevisiae deletion strains, locus YKL085W, strain MDH1, stronger effect = lower value 0.988 | S. cerevisiae deletion strains, locus YKL190W, strain CNB1, stronger effect = lower value 1 | S. cerevisiae deletion strains, locus YKR001C, strain vps1, stronger effect = lower value 0.984 | S. cerevisiae deletion strains, locus YLR039C, strain RIC1, stronger effect = lower value 0.985 | S. cerevisiae deletion strains, locus YLR058C, strain SHM2, stronger effect = lower value 1 | S. cerevisiae deletion strains, locus YLR102C, strain apc9, stronger effect = lower value 0.993 | S. cerevisiae deletion strains, locus YLR262C, strain YPT6, stronger effect = lower value 0.976 | S. cerevisiae deletion strains, locus YLR268W, strain sec22, stronger effect = lower value 0.996 | S. cerevisiae deletion strains, locus YLR330W, strain CHS5, stronger effect = lower value 1 | S. cerevisiae deletion strains, locus YLR342W, strain FKS1 (second series), stronger effect = lower value 0.96 | S. cerevisiae deletion strains, locus YLR371W, strain rom2, stronger effect = lower value 0.98 | S. cerevisiae deletion strains, locus YLR418C, strain cdc73, stronger effect = lower value 1.04 | S. cerevisiae deletion strains, locus YML016C, strain PPZ1, stronger effect = lower value 0.997 | S. cerevisiae deletion strains, locus YML032C, strain rad52, stronger effect = lower value 0.966 | S. cerevisiae deletion strains, locus YML124C, strain tub3, stronger effect = lower value 0.982 | S. cerevisiae deletion strains, locus YMR078C, strain ctf18, stronger effect = lower value 0.972 | S. cerevisiae deletion strains, locus YMR223W, strain ubp8, stronger effect = lower value 0.965 | S. cerevisiae deletion strains, locus YMR263W, strain SAP30, stronger effect = lower value 1.03 | S. cerevisiae deletion strains, locus YMR307W, strain GAS1, stronger effect = lower value 0.957 | S. cerevisiae deletion strains, locus YNL067W, strain RPL9B, stronger effect = lower value 1.04 | S. cerevisiae deletion strains, locus YNL128W, strain TEP1, stronger effect = lower value 1.04 | S. cerevisiae deletion strains, locus YNL153C, strain GIM3, stronger effect = lower value 1.02 | S. cerevisiae deletion strains, locus YNL233W, strain BNI4, stronger effect = lower value 1.01 | S. cerevisiae deletion strains, locus YNL250W, strain rad50, stronger effect = lower value 1.02 | S. cerevisiae deletion strains, locus YNL271C, strain bni1, stronger effect = lower value 0.988 | S. cerevisiae deletion strains, locus YNL298W, strain CLA4, stronger effect = lower value 0.967 | S. cerevisiae deletion strains, locus YNL307C, strain MCK1, stronger effect = lower value 0.959 | S. cerevisiae deletion strains, locus YNL322C, strain KRE1, stronger effect = lower value 1.01 | S. cerevisiae deletion strains, locus YNR052C, strain pop2, stronger effect = lower value 0.98 | S. cerevisiae deletion strains, locus YOL006C, strain TOP1, stronger effect = lower value 1.03 | S. cerevisiae deletion strains, locus YOL012C, strain htz1 0.94 | S. cerevisiae deletion strains, locus YOL147C, strain pex11, stronger effect = lower value 0.989 | S. cerevisiae deletion strains, locus YOR061W, strain CKA2, stronger effect = lower value 1.01 | S. cerevisiae deletion strains, locus YOR069W, strain VPS5, stronger effect = lower value 0.995 | S. cerevisiae deletion strains, locus YOR136W, strain idh2, stronger effect = lower value 0.979 | S. cerevisiae deletion strains, locus YOR144C, strain elg1, stronger effect = lower value 0.994 | S. cerevisiae deletion strains, locus YOR184W, strain ser1, stronger effect = lower value 0.932 | S. cerevisiae deletion strains, locus YOR316C, strain cot1, stronger effect = lower value 0.985 | S. cerevisiae deletion strains, locus YPL055C, strain LGE1, stronger effect = lower value 1.05 | S. cerevisiae deletion strains, locus YPL241C, strain CIN2, stronger effect = lower value 1 | S. cerevisiae deletion strains, locus YPR119W, strain clb2, stronger effect = lower value 0.999 | S. cerevisiae deletion strains, locus YPR141C, strain kar3, stronger effect = lower value 0.993 | S. cerevisiae deletion strains, locus YPR163C, strain tif3, stronger effect = lower value 0.981 | S. cerevisiae deletion strains, locus YPR167C, strain met16, stronger effect = lower value 0.994 | S. cerevisiae deletion strains, strain wtn01, stronger effect = lower value 0.985 | S. cerevisiae strains, strain wild type, stronger effect = lower value 0.957

Reference: PubChem BioAssay AID1159580 (chemical genetic matrix, 2015)
